Measles CPE: compounds protecting cells from measles virus cytopathic effect, primary screen, measles RdRp inhibitor project, single point, MLSMR library, absorbance; protection (pct of control), % at 4 µM; 140,000 compounds, 1.5% hits; AID 841, 2007; Measles virus-infected cells, CPE protection; in the data active = protection mostly above about 24%, no sharp cut-off; inactive = mostly below about 26%
ROMK mod: ROMK potassium channel modulators, primary screen, cell-based, thallium flux, MLSMR library; ATP-sensitive inward rectifier potassium channel 1 (Homo sapiens), P48048; Tet-inducible ROMK, thallium flux fluorescence; actives lie on both sides; B-score at 10 µM; 130,000 compounds, 2% hits;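 active = signal ratio slope over the read window, or its plate-corrected B-score, at least 3 SD from the plate mean, either direction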;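 note: B-score of the F/F0 ratio slope over 7 to 12 s after thallium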
Target sequence (P48048 whole entry, looked up): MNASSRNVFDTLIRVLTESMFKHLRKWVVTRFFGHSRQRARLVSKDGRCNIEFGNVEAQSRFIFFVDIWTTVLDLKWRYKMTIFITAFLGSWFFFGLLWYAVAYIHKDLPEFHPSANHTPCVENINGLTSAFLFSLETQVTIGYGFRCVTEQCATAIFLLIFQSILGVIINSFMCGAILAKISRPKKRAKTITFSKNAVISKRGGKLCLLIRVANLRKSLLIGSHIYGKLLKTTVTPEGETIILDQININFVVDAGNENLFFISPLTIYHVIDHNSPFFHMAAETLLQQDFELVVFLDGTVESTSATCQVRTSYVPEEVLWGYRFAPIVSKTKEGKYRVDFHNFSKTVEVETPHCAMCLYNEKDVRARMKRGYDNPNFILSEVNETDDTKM
HSV replic up: enhancers of HSV replication in host cells, fold increase, host cell viability | HSV replication augmentation in cells | maximum fold increase | 220,000 compounds, 0.005% hits | AID 1956, 2009; in the data active = maximum fold increase above about 1.5; inconclusive = no clear call, values can overlap the other calls; tested in PC3 cells
KCC2 mod: KCC2 cotransporter modulators, thallium flux, primary screen, cell-based, HEK293 KCC2, FluoZin-2 fluorescence, MLSMR | Solute carrier family 12 member 5 (Homo sapiens), Q9H2X9 | KCC2 cells, thallium flux FluoZin-2 fluorescence | B-score of Tl+ flux slope (higher = more flux/activation; lower = inhibition) at 10 µM | 190,000 compounds, 2.2% hits | AID 1456, 2008;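 active = thallium flux slope and its plate-corrected score both differing from the plate sample mean at a set confidence after two filtering rounds, in either direction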;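 note: slope of fluorescence scaled to starting intensity during 10 to 20 s after thallium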
Arbovirus anti: antivirals against arbovirus infection, primary screen, cell-based, full library, 10K replicate subset | AID 1251, 2008 | arbovirus infection cell-based antiviral screen | inhibition, % at 10 µM | 200,000 compounds, 0.37% hits; in the data active = inhibition above about 30%
KCC2 secondary: KCC2 modulators in sodium-free buffer, confirmation, cell-based, HEK293 KCC2, thallium flux, secondary assay; shares compounds with KCC2 mod; FluoZin2 fluorescence; active compounds read high; normalised thallium flux (F/F0 slope) at 10 µM; 3,700 compounds, 15% hits; AID 1713, 2009;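 active = thallium flux slope above the same plate's solvent-only control mean plus 3 SD; inconclusive = the two replicate wells disagree; inactive = no significant difference from solvent-only control wells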
KCC2 bumet counter: thallium flux persisting under bumetanide in KCC2 cells, confirmation, counter-screen for KCC2 modulator project, cell-based, HEK293 KCC2, FluoZin2, secondary assay 3 | shares compounds with KCC2 mod | HEK293-KCC2 + bumetanide/ouabain; active compounds read high | normalized thallium flux at 10 µM | 3,700 compounds, 49% hits | AID 1714, 2009;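 active = thallium entry rate above the same plate's blocked-transporter control wells by more than 3 SD; inconclusive = the two repeat wells disagree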;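 note: raw slope of fluorescence over initial fluorescence between 10 and 20 s after thallium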
KCC2 sec2: KCC2 modulators without ouabain present, confirmation, cell-based, HEK293 KCC2, thallium flux, FluoZin2, secondary assay 2. 3,700 compounds, 23% hits. AID 1715, 2009. normalized thallium flux at 10 µM. shares compounds with KCC2 mod. thallium flux FluoZin2 fluorescence; actives lie on both sides; F/F0 rise rate, 10–20 s post-thallium;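 active = thallium flux slope more than 3 SD above or below the plate's solvent-only control mean, mostly below; inconclusive = the two repeat wells disagreed; inactive = no significant shift from solvent-only controls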;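 note: raw slope with 0.1% DMSO as baseline and bumetanide as block control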
HEK counter1: thallium flux modulation in parental HEK cells, confirmation, counter-screen for KCC2 modulator project, cell-based, counterscreen 1; AID 1716, 2009; 3,700 compounds, 46% hits; shares compounds with KCC2 mod; HEK293 parental cells, thallium flux FluoZin2, ouabain; baseline-ratio fluorescence slope, 10–20 s after thallium; thallium flux rate (normalised fluorescence) at 10 µM;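 active = thallium flux rate significantly above the same plate's solvent-only control wells, beyond their mean plus 3 SD; inconclusive = the two replicate wells gave conflicting results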
KCC2 ouabain: KCC2 inhibitors and activators, ouabain retest, confirmation, HEK-KCC2 cells; shares compounds with KCC2 mod; HEK293-KCC2, thallium flux FluoZin2 fluorescence; bidirectional: low = inhibitor, high = activator; raw Tl+ flux slope (below DMSO = inhibition, above = activation) at 10 µM; 3,700 compounds, 48% hits;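 active = thallium flux slope beyond 3 SD from same-plate DMSO control mean in most replicates, usually higher, sometimes lower; inconclusive = repeat tests gave conflicting results; inactive = no significant difference from controls in most replicates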;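 note: slope of initial-normalized fluorescence between seconds 10 and 20 after thallium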
HEK counter2: native HEK Tl+ uptake effects, second counter-screen – HEK cells, counterscreen 2, counter-screen for KCC2 modulator project, confirmation; shares compounds with KCC2 mod; HEK293 parental, thallium flux FluoZin-2 fluorescence slope; thallium flux slope at 10 µM; 3,700 compounds, 33% hits;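 active = thallium flux slope above the same plate's solvent-control mean plus 3 SD in both duplicate wells; inconclusive = duplicate wells that disagreed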;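 note: run without ouabain in cells lacking the KCC2 cotransporter; slope of fluorescence scaled to its starting value between 10 and 20 s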
* = called active by the depositor. Only some compounds are listed: those with a hit (about 4% of all), similar ones and a draw of the others.

Screening Cc1ccccc1C(=O)NC(=S)NCCC1=CCCCC1 returned ROMK mod -0.98, HSV replic up inactive, KCC2 mod 4.4*, Arbovirus anti -2, KCC2 secondary 0.011, KCC2 bumet counter 0.016*, KCC2 sec2 0.034, HEK counter1 0.026*, KCC2 ouabain 0.027* and HEK counter2 inconclusive.
Screening O=C(O)c1cc(NC(=O)c2ccc(Cl)c([N+](=O)[O-])c2)cc(C(=O)O)c1 returned ROMK mod -0.35, HSV replic up inactive, KCC2 mod 0.093 and Arbovirus anti -1.
CC1=CCCC(C)(C)C1/C=C/C(C)=N/NC(=O)c1ccncc1 (stereo unspecified) was read as ROMK mod -0.9, HSV replic up inactive, KCC2 mod 5.3*, Arbovirus anti -3, KCC2 secondary inconclusive, KCC2 bumet counter 0.046*, KCC2 sec2 0.032, HEK counter1 0.016*, KCC2 ouabain inconclusive and HEK counter2 0.012*.
Screening COc1ccc(S(=O)(=O)N2CCC(O)(c3cccnc3)CC2)cc1OC returned ROMK mod -0.16, HSV replic up inactive, KCC2 mod -0.3 and Arbovirus anti -1.
`O=C(NC(=S)N1CCN(c2nc(-c3ccccc3)cs2)CC1)c1cccnc1` gave Measles CPE 5, ROMK mod 1.1, KCC2 mod 34*, Arbovirus anti 3, KCC2 secondary 0.028*, KCC2 bumet counter 0.11*, KCC2 sec2 inconclusive, HEK counter1 0.041*, KCC2 ouabain 0.07* and HEK counter2 0.015*.
CC1Cc2ccccc2N1C(=O)CO/N=C/c1ccccc1OC(F)F (stereo unspecified) was read as HSV replic up inactive, KCC2 mod -5.6*, Arbovirus anti 0, KCC2 secondary 0.0062, KCC2 bumet counter inconclusive, KCC2 sec2 0.023*, HEK counter1 inconclusive, KCC2 ouabain 0.013* and HEK counter2 0.01.
CCCn1cnc2sc(CC)cc2c1=O was read as Measles CPE 5, ROMK mod -1.3, HSV replic up inactive and Arbovirus anti 0.
`COc1ccc(CCNC(=O)Cn2c(=O)[nH]c3ccsc3c2=O)cc1OC` gave ROMK mod 0.26, HSV replic up inactive, KCC2 mod 0.34 and Arbovirus anti 4.
`O=C(CN1CCCCCC1)Nc1cccc([N+](=O)[O-])c1` gave HSV replic up inactive, KCC2 mod 0.67 and Arbovirus anti -3.
Screening CCOP(=O)(OCC)C(Nc1ccccc1)c1ccccc1C(F)(F)F (stereo unspecified) returned ROMK mod -0.088, HSV replic up inactive and KCC2 mod -0.15.
O=C1c2cccc3c([N+](=O)[O-])ccc(c23)C(=O)N1Cc1cccnc1 was read as ROMK mod -2.7, KCC2 mod -5*, Arbovirus anti -35, KCC2 secondary 0.0041*, KCC2 bumet counter inconclusive, KCC2 sec2 0.026*, HEK counter1 0.0058*, KCC2 ouabain 0.014* and HEK counter2 0.0084*.
Screening O=C(NC(=S)N1CCc2ccccc21)c1ccc(Br)o1 returned HSV replic up inactive, KCC2 mod 65*, Arbovirus anti -6, KCC2 secondary 0.063*, KCC2 bumet counter 0.086*, KCC2 sec2 0.09*, HEK counter1 0.098*, KCC2 ouabain 0.09* and HEK counter2 0.11*.
Cn1nc(/C=C/c2ccccc2)ccc1=O was read as HSV replic up inactive, KCC2 mod 0.96 and Arbovirus anti -8.
Screening CC(=O)c1cccc(NC(=S)NC(=O)Cc2ccccc2)c1 returned ROMK mod 0.023, HSV replic up inactive, KCC2 mod 6.2*, Arbovirus anti 2, KCC2 secondary 0.0079, KCC2 bumet counter 0.0091*, KCC2 sec2 inconclusive, HEK counter1 0.01*, KCC2 ouabain 0.02 and HEK counter2 inconclusive.
Screening Cc1ccc2[nH]c(=S)cc(C)c2c1 returned Measles CPE 28, ROMK mod 1.2, HSV replic up inactive, KCC2 mod 21*, Arbovirus anti 0, KCC2 secondary 0.011, KCC2 bumet counter inconclusive, KCC2 sec2 0.038, HEK counter1 inconclusive, KCC2 ouabain inconclusive and HEK counter2 0.019*.
Screening c1ccc(CSc2nnc(-c3ccco3)n2Cc2ccco2)cc1 returned Measles CPE 21, ROMK mod -1, HSV replic up inactive, Arbovirus anti 3, KCC2 secondary 0.0056, KCC2 bumet counter inconclusive, KCC2 sec2 0.026*, HEK counter1 0.0051*, KCC2 ouabain 0.014* and HEK counter2 0.0086*.
For O=C(N/N=C/c1c[nH]c2ccccc12)C1COc2ccccc2O1 (stereo unspecified) the results were Measles CPE 10, HSV replic up inactive, KCC2 mod -1.8 and Arbovirus anti 2.
Screening Fc1ccc(/C=N/NC(=S)Nc2cccnc2)cc1F returned ROMK mod -0.38, HSV replic up inactive, KCC2 mod 2.8 and Arbovirus anti -2.

Source: PubChem
